# This is a sample that favours compounds with a hit; in the whole collection about 2.9% have one here.
# FID counter: fluorescent intercalator displacement, NS3 helicase counter-screen; DNA fluorescent intercalator displacement, fluorescence; inhibition, % at 7.9 µM; 0.17% of 290,000 active; AID 1845; in the data active = inhibition above about 37%;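 also: 0% = vehicle and 100% = reference compound; higher means more ethidium bromide displaced from hairpin DNA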
# MEKK2mut PB1 HTS: signal of MEK5 binding to mutant human MEKK2 PB1 domain; bead flow cytometry, Alexa488-MEK5 binding to MEKK2 mutant; percent response, % at 10 µM; 0.35% of 290,000 active; in the data active = percent response above about 24%, passing the limit was not always enough
# MEKK2wt PB1 HTS: raises or lowers MEK5 binding to wildtype human MEKK2 PB1 domain | Q9Y2U5 | 1.1% of 290,000 active | binding response (% of control), % at 10 µM | bead flow cytometry, Alexa488-MEK5 binding to MEKK2 WT; actives lie on both sides; in the data active = binding response below about 67% or above about 130%
# dFosB act: enhances mouse delta FosB homodimer DNA binding | 0.99% of 340,000 active | purified delta FosB, TAMRA-CDK5 oligo fluorescence polarization; percent of positive-control signal above neutral wells | activation, % at 25 µM | P13346;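 active = mean activation above about 17%, with every replicate also reaching it, limit read from the data, passing the limit was not always enough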
# MEKK3 PB1 HTS: MEKK3-MEK5 PB1 interaction, increase or decrease; bead-based flow cytometry, Alexa488-MEK5 binding to MEKK3; actives lie on both sides; 0 = blocked by unlabeled MEK5, 100 = vehicle; binding response (% of control), % at 10 µM; 1.4% of 290,000 active;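 active = binding response more than 3 SD above or below the average of its plate-row segment, actives on both sides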;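 also: Alexa488 bead fluorescence after subtracting the streptavidin-only scavenger bead signal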
# Target sequence (Q99759 whole entry, looked up): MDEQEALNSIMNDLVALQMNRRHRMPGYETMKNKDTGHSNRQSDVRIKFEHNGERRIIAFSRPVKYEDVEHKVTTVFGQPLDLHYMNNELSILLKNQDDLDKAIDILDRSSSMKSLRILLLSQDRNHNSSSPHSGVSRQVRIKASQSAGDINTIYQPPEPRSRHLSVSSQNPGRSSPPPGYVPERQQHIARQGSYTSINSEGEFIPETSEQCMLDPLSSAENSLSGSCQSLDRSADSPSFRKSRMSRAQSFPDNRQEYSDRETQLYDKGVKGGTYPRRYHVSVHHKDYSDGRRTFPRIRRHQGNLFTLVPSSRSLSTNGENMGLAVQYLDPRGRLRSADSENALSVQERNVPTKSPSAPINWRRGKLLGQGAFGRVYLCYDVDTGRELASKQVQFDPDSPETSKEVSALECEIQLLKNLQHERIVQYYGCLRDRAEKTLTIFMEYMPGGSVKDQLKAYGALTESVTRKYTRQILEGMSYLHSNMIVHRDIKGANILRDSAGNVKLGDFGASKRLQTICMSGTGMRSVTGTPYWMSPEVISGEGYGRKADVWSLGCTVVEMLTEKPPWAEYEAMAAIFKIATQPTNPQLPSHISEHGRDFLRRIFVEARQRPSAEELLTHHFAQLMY
# MEKK2wt confirm: raises or lowers MEK5 binding to wildtype human MEKK2, retest | bead flow cytometry, Alexa488-MEK5 binding to MEKK2 WT; actives lie on both sides | 2.4% of 5,900 active | shares compounds with MEKK3 PB1 HTS | binding response (% of control), % at 10 µM; in the data active = binding response below about 16% or above about 210%; inactive = in between
# MEKK2mut confirm: signal of MEK5 binding to mutant human MEKK2, retest | shares compounds with MEKK3 PB1 HTS | bead flow cytometry, Alexa488-MEK5 binding to MEKK2 mutant | percent response, % at 10 µM | 2% of 5,900 active; in the data active = percent response mostly above about 71%, no sharp cut-off; inactive = mostly below about 38%;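 also: higher means compound restores mutant binding toward wildtype level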
# MEKK3 confirm: confirmation of inhibitors of MEK5 binding to human MEKK3; shares compounds with MEKK3 PB1 HTS; bead flow cytometry, Alexa488-MEK5 binding to MEKK3; stronger effect = lower value; binding response (% of control), % at 10 µM; 1.8% of 5,900 active;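 active = binding response below 72% of control, or above a set upper limit, though filed actives all read lower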;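 also: 100% = DMSO only wells and 0% = binding blocked by excess unlabeled MEK5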
# The depositor's hits bear a star; . = no result shown; [ ] = remark or other dose.
SMILES,FID counter,MEKK2mut PB1 HTS,MEKK2wt PB1 HTS,dFosB act,MEKK3 PB1 HTS,MEKK2wt confirm,MEKK2mut confirm,MEKK3 confirm
CCOC(=O)C1CCCN(C(=S)Nc2ccc(S(=O)(=O)N3CCOCC3)cc2)C1 (stereo unspecified),.,.,.,-3.0,.,.,.,.
CCCOc1ccc(C(CC(=O)O)NC(=O)c2ccc3c(c2)OCO3)cc1 (stereo unspecified),-24.7,-42.0,1.0*[inhibitor],-3.1,2.0*[inhibitor],100.0,-1.0,96.0
CCOc1ccc(C(=O)/C=C/c2cn(CN3CCN(C)CC3)c3ccccc23)cc1,-1.6,41.0*,204.0*,0.7,112.0,156.0,27.0,109.0
CCOc1ccc(NC(=O)c2ccc3c(SCC(=O)O)c4c(nc3c2)CCCC4)cc1,-37.4,4.0,113.0,-6.0,137.0*,95.0,-7.0,100.0
Cc1ccc2cc(C#N)c(SCC(=O)NCc3ccco3)nc2c1,-10.9,-17.0,2.0*[inhibitor],-13.3,2.0*[inhibitor],98.0,-6.0,100.0
CCOC(=O)c1ccc(NS(=O)C23CC4CC(CC(C4)C2)C3)cc1 (stereo unspecified),-33.8,-35.0,-6.0*[inhibitor],-4.6,97.0,105.0,-1.0,103.0
O=c1c(Cl)c(Cl)cnn1-c1ccccc1,0.0,1.0,108.0,0.6,133.0*,103.0,3.0,100.0
Cc1ccc(CN2CCC(C(=O)Nc3cccc(-c4cccc(F)c4)c3)CC2)o1,15.5,3.0,114.0,-3.8,98.0,.,.,.
Cc1ccc(S(=O)(=O)Nc2nc3ccccc3nc2NCC2CCCO2)cc1 (stereo unspecified),-23.5,20.0,107.0,-1.2,110.0,.,.,.
Cn1cccc1CC(=O)NNC(=O)Nc1ccc(F)cc1,-11.6,-1.0,109.0,2.9,147.0*,106.0,10.0,105.0
COc1ccc2c(c1)nc(SCC(=O)c1ccc(Br)s1)n2C,-0.3,-6.0,93.0,-3.8,91.0,.,.,.
Cc1ccc(CNC(=O)c2ccccc2NC(=O)CSc2nnnn2C)cc1,-2.7,4.0,105.0,-0.7,105.0,.,.,.
Cc1ccc(C(=O)NCCN2C3=NC[C@H](C(C)C)N3C[C@H]2Cc2ccc(O)cc2)cc1Br,14.2,34.0,145.0*,1.4,105.0,100.0,-6.0,82.0
CCOC(=O)c1ccc(N2CCCCC2)c(NS(=O)(=O)c2ccc(C)cc2)c1,-21.1,-8.0,86.0,-8.8,96.0,.,.,.
CCC(C(=O)OCn1nnc2ccccc2c1=O)c1ccccc1 (stereo unspecified),-16.9,-3.0,100.0,-7.2,105.0,.,.,.
OC(COC(c1ccc(F)cc1)c1ccc(F)cc1)CN1CCc2ccccc2C1 (stereo unspecified),25.6,1.0,112.0,-10.3,136.0*,115.0,5.0,100.0
CN(C)CCCN(C(=O)c1cc(-c2cccs2)nc2ccccc12)c1nc2c(F)cccc2s1,26.5,27.0*,172.0*,-5.1,103.0,173.0,45.0,99.0
Cc1ccc(NCC(=O)N/N=C/c2cccc(Oc3ccccc3)c2)cc1,2.0,1.0,107.0,-5.4,134.0*,104.0,-3.0,100.0
CCOC(=O)CSc1ncc(-c2ccc([N+](=O)[O-])cc2)[nH]1,3.2,1.0,105.0,3.7,134.0*,98.0,2.0,103.0
COc1cccc(/C=C/C(=O)OCC(=O)NC2CC2)c1OC,.,.,.,-2.1,.,.,.,.
COc1cc(CNCCCN2CCOCC2)cc(Br)c1OCc1ccc(Cl)cc1,41.5*,30.0,158.0*,-20.6,105.0,175.0,32.0,103.0
Cc1ccc2c(CC(=O)OCc3csc(C)n3)coc2c1,-16.2,-14.0,3.0*[inhibitor],1.1,3.0*[inhibitor],109.0,8.0,109.0
Cc1cccc(C)c1N1CCN(c2ccc3nnc(C(F)(F)F)n3n2)CC1,-11.9,-2.0,91.0,-10.6,106.0,.,.,.
CCCCn1nc(C(=O)Nc2ccc(-n3cnnn3)cc2)c2ccccc2c1=O,.,.,.,7.1,.,.,.,.
Cc1ccc(C(C)C)c(OCCNCc2ccccc2)c1,27.9,6.0,134.0*,5.7,109.0,128.0,13.0,105.0
SMILES,FID counter,MEKK2mut PB1 HTS,MEKK2wt PB1 HTS,dFosB act,MEKK3 PB1 HTS,MEKK2wt confirm,MEKK2mut confirm,MEKK3 confirm
C=CCn1c(SCC(=O)Nc2ccc(C(=O)O)cc2)nc2sc(C)c(C)c2c1=O,.,.,.,4.7,.,.,.,.
COc1ccc(-c2nnc(SCc3nnc(-c4cccs4)o3)n2CC2CCCO2)cc1 (stereo unspecified),-25.2,-2.0,91.0,3.3,49.0*[inhibitor],106.0,5.0,102.0
CC1(N2CCOCC2)C(=O)c2ccccc2C1=O,-3.4,0.0,103.0,1.3,109.0,.,.,.
CC(C)(c1ccccc1)c1ccc(OCCCNCCO)cc1,21.6,13.0,145.0*,-9.2,108.0,134.0,27.0,109.0
Oc1c(Cl)cc(Cl)cc1C1=NNC(c2ccc(Cl)cc2)C1 (stereo unspecified),-1.1,1.0,104.0,2.8,102.0,.,.,.
OCCNCc1cc(Br)ccc1OCc1ccc(Cl)cc1Cl,22.5,35.0*,145.0*,-14.3,110.0,127.0,17.0,105.0
CC(C)c1ccc(NC(=O)COc2nnc(-c3cccs3)c(-c3cccs3)n2)cc1,-13.6,7.0,112.0,1.9,143.0*,92.0,1.0,94.0
C#CCOCCOCCOCCNc1nc(N2CCN(C(=O)[C@H](Cc3cc4ccccc4[nH]3)n3cc([C@@H](N)C(C)CC)nn3)CC2)nc(N2CCN(C(=O)[C@H](CCCCN)n3cc([C@@H](N)CO)nn3)CC2)n1 (stereo partly specified),55.1*,57.0*,202.0*,.,107.0,204.0,52.0,108.0
Cc1nc(CN2CCOCC2)cc(=O)[nH]1,-1.8,-16.0,2.0*[inhibitor],0.2,2.0*[inhibitor],102.0,3.0,101.0
Oc1c(C(c2cccs2)N2CCN(c3cccc(Cl)c3)CC2)sc2ncnn12 (stereo unspecified),-22.2,11.0,107.0,-12.3,112.0,.,.,.
O=C(Nc1nn[nH]n1)c1cc(-c2ccc(Cl)c(Cl)c2Cl)nc2ccccc12,-7.7,12.0,139.0*,-4.9,104.0,86.0,-9.0,89.0
Nc1nnc(CC(=O)N/N=C/c2cccc(OCCOc3ccccc3)c2)s1,-20.8,8.0,110.0,15.3,114.0,.,.,.
